BoNT-F LC inh – BoNT/F light chain protease inhibitors, primary screen, biochemical, flow cytometry, MLPCN library | Multiplex microsphere protease cleavage assay | inhibition, % at 10 µM | 0.22% of 360,000 active | AID 588497, 2011; in the data active = inhibition above about 35%, passing the limit was not always enough; inconclusive = no clear call, values can overlap the other calls; also: plate controls were buffer without enzyme for full effect and enzyme alone for no effect
Anthrax LF inh2 – Bacillus anthracis LF protease inhibitors, primary screen, biochemical, multiplex microsphere, MLPCN library; inhibition, % at 10 µM; AID 588501, 2011; multiplex microsphere protease cleavage assay; 0.12% of 360,000 active; Lethal factor (Bacillus anthracis), P15917; also: plate controls were buffer without enzyme for full effect and enzyme alone for no effect
Target sequence (P15917 whole entry, looked up): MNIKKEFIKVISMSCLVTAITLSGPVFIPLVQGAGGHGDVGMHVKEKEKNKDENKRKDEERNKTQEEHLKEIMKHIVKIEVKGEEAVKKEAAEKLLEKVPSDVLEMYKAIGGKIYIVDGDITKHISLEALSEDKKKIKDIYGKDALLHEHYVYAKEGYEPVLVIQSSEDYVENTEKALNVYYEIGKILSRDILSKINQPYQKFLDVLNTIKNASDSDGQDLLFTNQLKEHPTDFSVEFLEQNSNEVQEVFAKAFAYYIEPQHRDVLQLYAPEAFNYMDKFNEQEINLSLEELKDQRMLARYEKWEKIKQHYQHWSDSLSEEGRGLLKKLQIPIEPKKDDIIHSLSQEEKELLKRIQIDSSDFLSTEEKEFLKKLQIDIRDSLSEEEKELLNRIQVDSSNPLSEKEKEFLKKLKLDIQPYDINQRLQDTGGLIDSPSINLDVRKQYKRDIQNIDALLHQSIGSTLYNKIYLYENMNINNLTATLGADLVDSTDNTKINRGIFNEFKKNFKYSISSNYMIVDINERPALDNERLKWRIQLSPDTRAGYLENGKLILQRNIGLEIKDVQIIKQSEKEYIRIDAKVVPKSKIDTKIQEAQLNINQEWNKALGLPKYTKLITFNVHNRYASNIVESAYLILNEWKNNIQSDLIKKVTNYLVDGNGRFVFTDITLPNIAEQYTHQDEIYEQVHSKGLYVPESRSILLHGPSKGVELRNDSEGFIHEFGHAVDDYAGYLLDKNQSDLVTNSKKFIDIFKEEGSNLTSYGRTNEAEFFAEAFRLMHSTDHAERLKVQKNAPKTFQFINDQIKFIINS
DUSP3 inh – VHR1 phosphatase inhibitors, primary screen, biochemical, absorbance, uHTS | Dual specificity protein phosphatase 3 (Homo sapiens), P51452 | recombinant VHR phosphatase, pNPP absorbance | inhibition, % at 13.3 µM | 0.52% of 290,000 active; in the data active = inhibition above about 50%
MazF activator – activators of E. coli MazEF toxin-antitoxin RNase, primary screen, biochemical, fluorescence, uHTS; activation, % at 20 µM; Endoribonuclease toxin MazF (Escherichia coli (strain K12)), P0AE70; FAM/BHQ RNA-DNA oligo cleavage fluorescence, 5 h; 0.32% of 350,000 active; AID 504720, 2011; in the data active = activation above about 50%
Bead autofluor – compound fluorescence in toxin protease inhibitor counterscreen. compound autofluorescence counterscreen, microsphere flow cytometry; hits give high values. fluorescence intensity (no concentration beside the values). 3.1% of 360,000 active. AID 624483; in the data active = fluorescence intensity above about 16000; inconclusive = no clear call, values can overlap the other calls
BoNT-A LC inh2 – BoNT/A light chain protease inhibitors, primary screen, biochemical, flow cytometry, MLPCN library. Botulinum neurotoxin type A light chain protease (Clostridium botulinum A str. ATCC 3502). AID 588499, 2011. inhibition, % at 10 µM. 0.17% of 360,000 active. multiplex microsphere protease substrate cleavage; also: plate controls were buffer without enzyme for full effect and enzyme alone for no effect
* marks the source's active call; other numbers are inactive results; ? = inconclusive; nt = no result shown. Only some compounds are listed: those with a hit (about 4.1% of all), similar ones and a draw of the others. Rule as the data show it, unless noted: active = inhibition above about 30%; inconclusive = no clear call, values can overlap the other calls; inactive = below that.

SMILES | BoNT-F LC inh | Anthrax LF inh2 | DUSP3 inh | MazF activator | Bead autofluor | BoNT-A LC inh2
CCn1c(SC(=O)NC2CCCCC2)nnc1-c1cccs1 | -1.4 | -3.0 | -3.7 | 2.1 | 16821* | -0.7
O=C(NCc1nnnn1-c1ccc(F)cc1)c1cc2ccccc2o1 | -9.0 | -1.2 | nt | 3.7 | 3696 | -0.3
N#C/C(=C/C1=C(N2CCOCC2)C(=C/c2ccccc2)/CC1)C(=O)Nc1ccccc1F | 5.1 | 0.7 | nt | -138.8 | 4859 | 5.6
CN(C)c1ccc(/C=N/N(CCC#N)C2=NS(=O)(=O)c3ccccc32)cc1 | 5.9 | 7.4 | 9.5 | 139.9* | 3849 | 0.5
O=C(Nc1ccc(C(O)c2ccccc2)cc1)[C@@H]1O[C@H](CO)[C@H](O)[C@H](O)[C@H]1O (stereo partly drawn) | -7.5 | 4.7 | nt | nt | 3082 | 0.0
CC(=O)c1ccc(OCCCC(=O)NNC(=O)c2ccccn2)cc1 | 0.9 | 3.9 | nt | -3.4 | 4306 | -1.2
Cc1cc(Cl)cc2c1NC(=O)[C@]21[C@@H]2C(=O)N(Cc3ccccc3)C(=O)[C@@H]2[C@@H]2CCCN21 | -9.5 | 0.4 | 3.5 | 0.5 | 3642 | 2.0
C=CCn1cccc(C(=O)Nc2ccc(N(C)C)cc2)c1=O | -16.3 | -0.3 | 56.0* | -17.6 | 3478 | 0.6
CCCCn1c(N)c(-c2nc3ccccc3o2)c2c([N+](=O)[O-])nn(C)c(=O)c21 | -3.1 | -1.0 | 55.4* | 14.5 | 2582 | 0.4
CS(=O)(=O)N(CCc1ccccc1)CC(=O)N1CCCCCC1 | -5.2 | 0.3 | nt | 3.0 | 3504 | 0.0
COc1ccc(-c2noc(-c3ccccc3C(=O)N3CCOCC3)n2)cc1 | 8.8 | 0.9 | 30.9 | 9.7 | 20897* | 6.1
O=C(N=Nc1c(O)[nH]c2ccc(Br)cc12)c1ccccc1-n1cccc1 | -7.5 | -7.0 | 39.2 | 9.1 | 24096* | -3.4
COc1ccc(OC)c(S(=O)(=O)N/N=C\c2c[nH]c3ccccc23)c1 | 7.1 | -1.5 | 27.2 | 0.2 | 4506 | 0.2
Cc1c(NS(=O)(=O)N2CCCC2)c(=O)n(-c2ccccc2)n1C | 3.6 | -1.8 | 37.3 | -9.4 | 22285* | 1.3
O=C(NC1CCCCC1)c1ccc(S(=O)(=O)NCc2ccco2)cc1 | 7.4 | -5.9 | -4.0 | -1.4 | 21532* | 1.8
O=C(CSc1n[nH]c(=O)n1-c1ccccc1)Nc1ccccc1 | nt | nt | -4.4 | -3.0 | nt | nt
COc1ccc(-c2noc(C3CCCN(C(=O)c4ccccc4OC)C3)n2)cc1OC (stereo not drawn) | 0.4 | -0.8 | 10.5 | -10.6 | 16635* | ?
Cc1ccc(N/C=C/C(=O)c2sc(-c3ccccc3)nc2C)cc1 | 25.5 | 22.9 | 21.3 | 5.7 | 2766 | 32.2*
COc1ccc(CCNc2ccncn2)cc1 | 1.5 | -10.0 | 9.1 | -2.5 | 5963 | 0.2
COc1cccc(NC(=O)N(C)C[C@H]2Oc3ncc(Br)cc3C(=O)N([C@H](C)CO)C[C@H]2C)c1 | 0.0 | 0.4 | nt | 6.3 | 3729 | -0.2
COC(=O)[C@H](Cc1ccccc1)NC(=O)NCc1ccc(S(N)(=O)=O)cc1 | -7.6 | -1.9 | 21.7 | 6.3 | 10796 | -0.7
COc1ccccc1S(=O)(=O)Cc1ccc(C(=O)N2CCN(c3ccccc3)CC2)o1 | -0.3 | 0.0 | 16.6 | -10.9 | 21717* | 0.5
Oc1ccc(N=Nc2nc(-c3ccccc3)c(-c3ccccc3)[nH]2)cc1 | -24.9 | -4.9 | -0.8 | 126.1* | 2907 | -1.6
Cc1cc(C)nc(N2CCC(C(=O)Nc3ccc4c(c3)CCC4)CC2)n1 | 2.0 | 0.7 | -8.6 | 0.9 | 21599* | 2.3
CCOc1ccc(N/C(C)=C/C(=O)c2ccc(C)o2)cc1 | -0.1 | -17.2 | 26.4 | -4.1 | 9417 | 0.1
SMILES | BoNT-F LC inh | Anthrax LF inh2 | DUSP3 inh | MazF activator | Bead autofluor | BoNT-A LC inh2
COc1ccc(-c2cc(C(=O)NCC3CCCCC3)[nH]n2)c(C)c1 | -3.9 | 1.5 | nt | nt | 3452 | -0.2
CSc1nnc(-c2cccs2)n1-c1ccccc1 | 8.7 | 0.9 | 6.3 | -16.1 | 20664* | 7.6
O=C(CSc1cc(Cl)ccc1Cl)NCC1CCCO1 (stereo not drawn) | 0.3 | -1.3 | 13.2 | -2.0 | 22708* | 0.9
Cc1ccccc1N1CCN(CC(=O)Nc2nc(C)c(C(=O)N(C)C)s2)CC1 | ? | -3.1 | -0.7 | 10.4 | 3925 | -0.5
CCOC(=O)c1[nH]c2cc(OC)c(OC)cc2c1N | -8.0 | -13.1 | 7.6 | -12.3 | ? | 1.6
CC(C)OC(=O)c1c(NC(=O)CCn2nnc3ccccc32)sc2c1CCCC2 | -2.0 | 1.2 | 9.6 | -11.0 | 20341* | ?
Cc1ccc(NS(=O)(=O)c2ccc3c(c2)oc(=O)n3C)cc1C | 3.5 | -11.3 | nt | 5.5 | 3819 | -2.7
CCOc1ccccc1NC(=O)c1ccc(C(=O)Nc2ccccc2OCC)nc1 | -5.7 | -9.7 | 8.1 | 20.0 | 3699 | -2.5
CC(=O)N(C)C1=C(N2CCOCC2)C(=O)c2ccccc2C1=O | -4.5 | -3.4 | 5.0 | -0.1 | 24878* | -4.5
C=CCn1c(O)c(N=NC(=S)Nc2cccc(C)c2)c2ccccc21 | -2.7 | 8.9 | 40.0 | 2.1 | 2362 | 30.3*
Cc1ccccc1NC(=O)Cn1c(=O)n(C)c2ccccc21 | -1.1 | -1.8 | 35.9 | 3.0 | 21084* | -0.8
O=C(Nc1ccccc1)N1CCC(C(=O)N(Cc2ccco2)Cc2cccs2)CC1 | 4.1 | -2.8 | 0.1 | -1.6 | 20994* | ?
CC(=O)N1CCN(C(=O)C(Cc2ccccc2)NC(=O)c2ccccc2)CC1 (stereo not drawn) | -1.8 | -0.6 | nt | 1.5 | 8284 | -3.0
CCNc1nc(CC)nc2c1oc1ccccc12 | 5.2 | -10.5 | 12.0 | 1.0 | 21864* | 4.3
CCOc1ccc(N=C(NC#N)SCC(=O)NC2CC2)cc1 | -1.2 | -2.3 | 35.9 | 0.0 | 23167* | ?
Cc1ccc(CN2CCC[C@]3(N[C@H](c4ccc(C)cc4)[C@@H]4C(=O)N(C)C(=O)[C@@H]43)C2=O)cc1 | -1.7 | -2.9 | nt | -5.0 | 2988 | -0.1
Cc1cc(C(=O)CN(Cc2ccc(F)cc2)S(=O)(=O)c2ccc3c(c2)OCCO3)c(C)n1C | -3.7 | -2.7 | 18.7 | -0.8 | 20608* | ?
CN=C(C[N+](=O)[O-])NCCSCc1ccc(CN(C)C)o1 | -9.7 | 0.1 | nt | -1.2 | 5959 | -0.4
CCn1c(/C=C/c2c(C)n(CC)c3ccccc23)nc2ccccc2c1=O | 15.1 | 6.7 | -27.6 | 70.5* | 2315 | 1.5
CCOc1cc2c3c(c1)C1(Nc4ccccc4S1)C(=O)N3C(C)(C)CC2C (stereo not drawn) | -3.2 | -2.2 | 7.3 | 10.3 | 23624* | ?
CCCCNC(=O)C1(C)CCN1C(=O)c1cc(F)ccc1C (stereo not drawn) | 0.8 | -2.6 | nt | nt | 3959 | 0.0
COc1ccc(C(=O)Nc2ccccc2-c2nnn(CC(=O)Nc3ccc4c(c3)OCCO4)n2)cc1 | -0.7 | 0.3 | 2.6 | -11.1 | 20699* | -0.8

Screening data as filed in PubChem.
